# In publication PMC7862700, “An all-to-all approach to the identification of sequence-specific readers for epigenetic DNA modifications on cytosine”:
# What was measured:
# Assay in all cases: DAPPL (digital affinity profiling via proximity ligation, sequencing); 10 mM Tris-HCl pH 7.5, 50 mM NaCl, 1 mM DTT, 4% glycerol, room temperature, 30 min; GST-TFs on glutathione beads, 16-mer random dsDNA library, 0.1% formaldehyde crosslink after washing; high values mean tight binding
# [1] = target: T1, FLI1 (Homo sapiens, UniProt Q01543 1-452); details: protein: recombinant; tags: N-terminal GST; dsDNA, one strand shown
# T1 sequence: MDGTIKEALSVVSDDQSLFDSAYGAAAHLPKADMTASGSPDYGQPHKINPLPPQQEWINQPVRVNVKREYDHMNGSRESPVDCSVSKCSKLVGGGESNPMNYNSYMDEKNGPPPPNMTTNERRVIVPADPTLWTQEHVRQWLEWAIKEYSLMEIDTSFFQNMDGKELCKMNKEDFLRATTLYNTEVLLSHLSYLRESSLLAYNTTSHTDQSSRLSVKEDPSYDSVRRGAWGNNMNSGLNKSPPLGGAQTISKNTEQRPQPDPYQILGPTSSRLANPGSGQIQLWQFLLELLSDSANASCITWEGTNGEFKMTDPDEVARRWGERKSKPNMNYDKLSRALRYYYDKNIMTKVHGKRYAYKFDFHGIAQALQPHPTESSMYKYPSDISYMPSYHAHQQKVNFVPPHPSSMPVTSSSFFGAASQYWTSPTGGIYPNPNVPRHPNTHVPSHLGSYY
# Method in brief: (§1)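 A tag-only sample was pooled with DNA-barcoded human transcription factors that had been expressed in yeast as GST fusions and captured on glutathione beads. The pools were incubated for 30 min at room temperature with 200 nmole of a random double-stranded 16-mer DNA library in Tris/NaCl/DTT/glycerol buffer, then washed, crosslinked with 0.1% formaldehyde, proximity-ligated (BsaI/T4 ligase, 1 h, 37 °C), PCR-amplified and sequenced on an Illumina NextSeq500. Binding signal is each hexamer's read frequency for a factor divided by its frequency for the tag-only sample.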
# [2] = target: T2, ELK1 (Homo sapiens, UniProt P19419 1-428); details: protein: recombinant; tags: N-terminal GST; dsDNA, one strand shown
# T2 sequence: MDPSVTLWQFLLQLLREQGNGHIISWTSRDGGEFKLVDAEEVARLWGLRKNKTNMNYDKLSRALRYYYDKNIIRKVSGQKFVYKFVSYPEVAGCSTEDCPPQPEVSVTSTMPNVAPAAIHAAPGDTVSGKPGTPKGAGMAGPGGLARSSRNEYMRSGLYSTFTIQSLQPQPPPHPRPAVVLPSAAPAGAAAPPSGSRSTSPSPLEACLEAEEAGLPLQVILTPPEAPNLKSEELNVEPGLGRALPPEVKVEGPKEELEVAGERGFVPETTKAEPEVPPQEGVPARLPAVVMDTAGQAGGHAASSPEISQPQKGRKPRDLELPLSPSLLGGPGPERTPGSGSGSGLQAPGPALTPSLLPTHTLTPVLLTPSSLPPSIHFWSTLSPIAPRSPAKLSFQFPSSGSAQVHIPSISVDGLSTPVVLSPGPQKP
# Method in brief: as §1
# [3] = target: T3, GABPA (Homo sapiens, UniProt Q06546 1-454); details: protein: recombinant; tags: N-terminal GST; dsDNA, one strand shown
# T3 sequence: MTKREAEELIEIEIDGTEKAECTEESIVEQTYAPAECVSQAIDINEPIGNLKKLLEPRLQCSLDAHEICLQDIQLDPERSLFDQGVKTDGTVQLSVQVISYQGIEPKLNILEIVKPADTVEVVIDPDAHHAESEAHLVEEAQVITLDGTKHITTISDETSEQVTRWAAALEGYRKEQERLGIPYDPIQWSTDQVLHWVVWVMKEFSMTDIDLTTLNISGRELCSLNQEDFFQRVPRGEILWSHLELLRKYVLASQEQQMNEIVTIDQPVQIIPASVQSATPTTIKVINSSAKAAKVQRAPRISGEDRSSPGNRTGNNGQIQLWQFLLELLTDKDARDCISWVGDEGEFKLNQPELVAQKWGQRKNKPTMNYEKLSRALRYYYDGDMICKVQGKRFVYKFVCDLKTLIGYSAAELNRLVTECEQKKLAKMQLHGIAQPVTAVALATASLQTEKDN
# Method in brief: as §1
# [4] = target: T4, ERG (Homo sapiens, UniProt P11308 1-479); details: protein: recombinant; tags: N-terminal GST; dsDNA, one strand shown
# T4 sequence: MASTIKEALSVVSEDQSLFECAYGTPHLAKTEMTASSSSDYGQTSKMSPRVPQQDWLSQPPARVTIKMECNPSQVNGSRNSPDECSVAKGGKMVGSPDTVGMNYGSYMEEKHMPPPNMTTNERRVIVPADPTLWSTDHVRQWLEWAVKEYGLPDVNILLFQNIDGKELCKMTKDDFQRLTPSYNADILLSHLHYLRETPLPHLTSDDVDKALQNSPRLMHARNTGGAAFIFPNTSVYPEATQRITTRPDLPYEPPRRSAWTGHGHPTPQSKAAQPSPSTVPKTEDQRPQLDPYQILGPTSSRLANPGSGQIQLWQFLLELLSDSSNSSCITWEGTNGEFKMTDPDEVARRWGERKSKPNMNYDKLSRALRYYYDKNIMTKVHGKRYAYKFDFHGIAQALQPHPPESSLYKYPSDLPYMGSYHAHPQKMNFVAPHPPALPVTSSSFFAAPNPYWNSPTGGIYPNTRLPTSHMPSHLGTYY
# Method in brief: as §1
# [5] = target: ELF1 (Homo sapiens, UniProt P32519 1-619); details: protein: recombinant; tags: N-terminal GST; dsDNA, one strand shown
# Method in brief: as §1
# [6] = target: T5, EHF (Homo sapiens, UniProt Q9NZC4 1-300); details: protein: recombinant; tags: N-terminal GST; dsDNA, one strand shown
# T5 sequence: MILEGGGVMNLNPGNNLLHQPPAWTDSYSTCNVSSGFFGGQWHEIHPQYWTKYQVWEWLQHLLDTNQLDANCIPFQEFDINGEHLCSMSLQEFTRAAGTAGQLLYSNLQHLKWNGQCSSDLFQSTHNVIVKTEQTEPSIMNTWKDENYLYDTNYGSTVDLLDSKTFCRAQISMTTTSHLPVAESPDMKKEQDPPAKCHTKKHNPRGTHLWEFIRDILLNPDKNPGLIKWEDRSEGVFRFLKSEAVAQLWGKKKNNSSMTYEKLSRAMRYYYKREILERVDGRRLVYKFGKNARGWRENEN
# Method in brief: as §1
# [7] = target: SPI1 (Homo sapiens, UniProt P17947 1-270); details: protein: recombinant; tags: N-terminal GST; dsDNA, one strand shown
# Method in brief: as §1
# [8] = target: SPIB (Homo sapiens, UniProt Q01892 1-262); details: protein: recombinant; tags: N-terminal GST; dsDNA, one strand shown
# Method in brief: as §1
# [9] = target: T6, ELK3 (Homo sapiens, UniProt P41970 1-407); details: protein: recombinant; tags: N-terminal GST; dsDNA, one strand shown
# T6 sequence: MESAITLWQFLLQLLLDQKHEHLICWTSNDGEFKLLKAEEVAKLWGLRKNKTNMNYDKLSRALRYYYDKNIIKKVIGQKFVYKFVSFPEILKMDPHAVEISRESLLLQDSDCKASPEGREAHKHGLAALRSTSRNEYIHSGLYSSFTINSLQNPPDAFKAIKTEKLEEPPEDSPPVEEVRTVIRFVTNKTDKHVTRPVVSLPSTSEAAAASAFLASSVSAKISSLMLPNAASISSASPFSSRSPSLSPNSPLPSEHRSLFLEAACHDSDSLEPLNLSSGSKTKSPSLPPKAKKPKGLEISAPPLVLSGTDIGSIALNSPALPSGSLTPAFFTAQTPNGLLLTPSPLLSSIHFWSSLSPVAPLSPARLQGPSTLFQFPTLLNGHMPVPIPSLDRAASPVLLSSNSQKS
# Method in brief: as §1
# [10] = target: T7, FEV (Homo sapiens, UniProt Q99581 1-238); details: protein: recombinant; tags: N-terminal GST; dsDNA, one strand shown
# T7 sequence: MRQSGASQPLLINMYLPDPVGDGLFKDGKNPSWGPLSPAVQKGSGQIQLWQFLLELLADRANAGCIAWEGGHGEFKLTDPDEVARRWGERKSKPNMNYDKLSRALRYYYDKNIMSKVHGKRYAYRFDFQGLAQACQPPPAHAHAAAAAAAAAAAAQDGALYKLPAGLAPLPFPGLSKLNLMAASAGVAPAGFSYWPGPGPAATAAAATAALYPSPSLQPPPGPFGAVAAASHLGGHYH
# Method in brief: as §1
# [11] = target: ETV5 (Homo sapiens, UniProt P41161 1-510); details: protein: recombinant; tags: N-terminal GST; dsDNA, one strand shown
# Method in brief: as §1
# [12] = target: HSF1 (Homo sapiens, UniProt Q00613 1-529); details: protein: recombinant; tags: N-terminal GST; chain copies: 3; dsDNA, one strand shown
# Method in brief: as §1
# [13] = target: T8, SPIC (Homo sapiens, UniProt Q8N5J4 1-248); details: protein: recombinant; tags: N-terminal GST; dsDNA, one strand shown
# T8 sequence: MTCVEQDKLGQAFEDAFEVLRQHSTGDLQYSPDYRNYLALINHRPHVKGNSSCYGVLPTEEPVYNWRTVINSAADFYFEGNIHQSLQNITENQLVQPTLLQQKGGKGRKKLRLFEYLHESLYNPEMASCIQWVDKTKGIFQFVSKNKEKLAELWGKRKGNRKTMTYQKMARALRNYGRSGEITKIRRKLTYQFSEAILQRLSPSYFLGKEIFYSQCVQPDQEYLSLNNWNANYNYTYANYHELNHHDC
# Method in brief: as §1
# [14] = target: ELF4 (Homo sapiens, UniProt Q99607 1-663); details: protein: recombinant; tags: N-terminal GST; dsDNA, one strand shown
# Method in brief: as §1
# [15] = target: T9, ELK4 (Homo sapiens, UniProt P28324-2 1-405); details: protein: recombinant; tags: N-terminal GST; dsDNA, one strand shown
# T9 sequence: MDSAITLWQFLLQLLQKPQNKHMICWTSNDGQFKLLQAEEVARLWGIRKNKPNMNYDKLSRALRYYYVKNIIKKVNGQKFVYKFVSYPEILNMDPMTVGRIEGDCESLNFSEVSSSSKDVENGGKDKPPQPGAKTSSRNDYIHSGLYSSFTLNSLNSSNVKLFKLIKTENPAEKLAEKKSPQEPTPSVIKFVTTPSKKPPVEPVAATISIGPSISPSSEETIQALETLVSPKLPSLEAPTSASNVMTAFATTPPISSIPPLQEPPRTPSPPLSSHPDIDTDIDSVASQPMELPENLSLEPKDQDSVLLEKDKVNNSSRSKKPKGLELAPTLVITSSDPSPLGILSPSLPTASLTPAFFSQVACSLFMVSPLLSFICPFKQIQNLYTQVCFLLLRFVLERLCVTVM
# Method in brief: as §1
# [16] = target: T10, ETV2 (Homo sapiens, UniProt O00321 1-342); details: protein: recombinant; tags: N-terminal GST; dsDNA, one strand shown
# T10 sequence: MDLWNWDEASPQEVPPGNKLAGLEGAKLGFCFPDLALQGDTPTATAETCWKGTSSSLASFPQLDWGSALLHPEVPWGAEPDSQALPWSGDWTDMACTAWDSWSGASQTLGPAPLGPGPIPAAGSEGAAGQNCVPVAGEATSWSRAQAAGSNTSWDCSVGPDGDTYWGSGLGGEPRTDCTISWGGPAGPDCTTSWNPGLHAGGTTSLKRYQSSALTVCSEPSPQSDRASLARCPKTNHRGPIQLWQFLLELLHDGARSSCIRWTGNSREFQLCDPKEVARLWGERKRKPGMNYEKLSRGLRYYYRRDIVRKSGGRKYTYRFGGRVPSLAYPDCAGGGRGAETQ
# Method in brief: as §1
# [17] = target: T11, ELF3 (Homo sapiens, UniProt P78545 1-371); details: protein: recombinant; tags: N-terminal GST; dsDNA, one strand shown
# T11 sequence: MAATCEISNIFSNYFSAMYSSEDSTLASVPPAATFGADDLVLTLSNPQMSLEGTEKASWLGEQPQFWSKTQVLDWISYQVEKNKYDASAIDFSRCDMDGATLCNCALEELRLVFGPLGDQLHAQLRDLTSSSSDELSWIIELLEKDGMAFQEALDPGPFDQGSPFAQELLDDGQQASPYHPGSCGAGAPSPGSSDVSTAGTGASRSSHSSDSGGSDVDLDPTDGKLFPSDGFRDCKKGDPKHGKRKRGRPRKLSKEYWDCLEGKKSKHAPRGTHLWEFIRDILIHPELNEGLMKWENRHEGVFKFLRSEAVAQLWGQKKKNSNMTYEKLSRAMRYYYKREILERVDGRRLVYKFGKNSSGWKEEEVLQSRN
# Method in brief: as §1
# [18] = target: CRX (Homo sapiens, UniProt O43186 1-299); details: protein: recombinant; tags: N-terminal GST; dsDNA, one strand shown
# Method in brief: as §1
# [19] = target: ETV1 (Homo sapiens, UniProt P50549 1-477); details: protein: recombinant; tags: N-terminal GST; dsDNA, one strand shown
# Method in brief: as §1
# Sequence of HSF1 (Q00613 whole entry): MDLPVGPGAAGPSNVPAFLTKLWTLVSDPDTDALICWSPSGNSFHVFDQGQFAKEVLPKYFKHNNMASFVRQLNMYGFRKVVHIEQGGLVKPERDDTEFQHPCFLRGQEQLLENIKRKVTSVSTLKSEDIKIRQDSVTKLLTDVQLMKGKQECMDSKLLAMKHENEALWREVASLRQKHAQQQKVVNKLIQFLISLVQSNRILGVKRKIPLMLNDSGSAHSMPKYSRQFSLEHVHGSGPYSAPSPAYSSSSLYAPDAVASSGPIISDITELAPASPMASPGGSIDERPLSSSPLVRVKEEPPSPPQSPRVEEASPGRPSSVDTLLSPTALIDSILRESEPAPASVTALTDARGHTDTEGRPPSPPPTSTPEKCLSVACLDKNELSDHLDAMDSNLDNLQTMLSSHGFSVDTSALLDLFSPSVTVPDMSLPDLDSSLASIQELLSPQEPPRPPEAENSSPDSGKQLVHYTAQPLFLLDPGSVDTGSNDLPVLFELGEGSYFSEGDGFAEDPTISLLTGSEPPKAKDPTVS
# Sequence of ELF1 (P32519 whole entry): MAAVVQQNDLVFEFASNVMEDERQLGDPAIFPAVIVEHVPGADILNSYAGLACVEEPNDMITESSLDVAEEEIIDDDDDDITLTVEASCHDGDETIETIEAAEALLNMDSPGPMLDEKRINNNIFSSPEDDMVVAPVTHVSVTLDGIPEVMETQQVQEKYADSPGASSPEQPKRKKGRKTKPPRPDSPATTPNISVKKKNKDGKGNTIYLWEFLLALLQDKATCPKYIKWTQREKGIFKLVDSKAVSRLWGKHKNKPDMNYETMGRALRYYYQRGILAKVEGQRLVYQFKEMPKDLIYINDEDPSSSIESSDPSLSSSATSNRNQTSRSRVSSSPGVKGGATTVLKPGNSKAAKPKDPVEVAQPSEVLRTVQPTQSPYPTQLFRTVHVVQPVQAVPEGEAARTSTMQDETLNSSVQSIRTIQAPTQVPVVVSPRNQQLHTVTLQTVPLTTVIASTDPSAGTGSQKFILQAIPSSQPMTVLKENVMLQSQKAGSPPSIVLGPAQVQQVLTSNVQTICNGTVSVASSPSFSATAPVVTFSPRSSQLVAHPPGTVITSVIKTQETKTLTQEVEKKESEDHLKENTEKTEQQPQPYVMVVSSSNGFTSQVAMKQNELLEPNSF
# Sequence of ELF4 (Q99607 whole entry): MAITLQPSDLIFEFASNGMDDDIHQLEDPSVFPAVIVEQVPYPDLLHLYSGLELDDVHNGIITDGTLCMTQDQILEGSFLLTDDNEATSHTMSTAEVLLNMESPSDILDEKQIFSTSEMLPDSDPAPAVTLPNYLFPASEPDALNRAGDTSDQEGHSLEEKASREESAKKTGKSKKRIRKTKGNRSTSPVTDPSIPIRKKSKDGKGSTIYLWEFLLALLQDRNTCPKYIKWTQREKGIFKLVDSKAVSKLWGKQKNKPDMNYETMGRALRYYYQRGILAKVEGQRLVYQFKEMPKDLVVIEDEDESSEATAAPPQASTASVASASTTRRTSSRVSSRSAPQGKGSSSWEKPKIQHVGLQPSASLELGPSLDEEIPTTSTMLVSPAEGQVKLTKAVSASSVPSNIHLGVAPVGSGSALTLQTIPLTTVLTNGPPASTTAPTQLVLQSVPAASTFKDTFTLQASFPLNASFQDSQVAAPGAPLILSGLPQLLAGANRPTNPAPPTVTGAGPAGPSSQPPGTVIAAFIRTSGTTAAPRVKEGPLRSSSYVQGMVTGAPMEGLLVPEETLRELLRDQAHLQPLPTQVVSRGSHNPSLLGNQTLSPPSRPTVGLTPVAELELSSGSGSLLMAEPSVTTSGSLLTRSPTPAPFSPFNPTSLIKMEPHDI
# Sequence of ETV5 (P41161 whole entry): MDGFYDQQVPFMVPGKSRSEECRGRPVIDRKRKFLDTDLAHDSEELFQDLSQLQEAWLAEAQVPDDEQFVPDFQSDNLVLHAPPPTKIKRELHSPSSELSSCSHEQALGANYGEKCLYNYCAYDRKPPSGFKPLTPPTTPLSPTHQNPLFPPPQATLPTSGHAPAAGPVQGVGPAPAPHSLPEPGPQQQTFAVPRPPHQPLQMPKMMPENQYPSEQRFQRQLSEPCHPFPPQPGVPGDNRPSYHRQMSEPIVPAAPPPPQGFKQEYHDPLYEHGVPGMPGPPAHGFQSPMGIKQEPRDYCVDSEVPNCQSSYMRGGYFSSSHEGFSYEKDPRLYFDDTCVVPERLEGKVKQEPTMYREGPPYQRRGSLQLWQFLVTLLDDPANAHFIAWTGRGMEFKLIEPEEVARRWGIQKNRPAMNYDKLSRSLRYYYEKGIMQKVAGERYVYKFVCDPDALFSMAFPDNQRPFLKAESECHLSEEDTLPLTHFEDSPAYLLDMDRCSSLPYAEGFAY
# Sequence of CRX (O43186 whole entry): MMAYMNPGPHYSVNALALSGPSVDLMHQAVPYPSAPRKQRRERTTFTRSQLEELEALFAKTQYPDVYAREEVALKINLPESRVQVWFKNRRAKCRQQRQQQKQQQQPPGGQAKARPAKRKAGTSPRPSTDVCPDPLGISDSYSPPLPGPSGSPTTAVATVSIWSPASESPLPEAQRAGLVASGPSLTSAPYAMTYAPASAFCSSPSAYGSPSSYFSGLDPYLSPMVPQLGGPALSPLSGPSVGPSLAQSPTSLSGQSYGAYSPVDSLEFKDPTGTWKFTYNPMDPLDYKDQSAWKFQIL
# Sequence of SPIB (Q01892 whole entry): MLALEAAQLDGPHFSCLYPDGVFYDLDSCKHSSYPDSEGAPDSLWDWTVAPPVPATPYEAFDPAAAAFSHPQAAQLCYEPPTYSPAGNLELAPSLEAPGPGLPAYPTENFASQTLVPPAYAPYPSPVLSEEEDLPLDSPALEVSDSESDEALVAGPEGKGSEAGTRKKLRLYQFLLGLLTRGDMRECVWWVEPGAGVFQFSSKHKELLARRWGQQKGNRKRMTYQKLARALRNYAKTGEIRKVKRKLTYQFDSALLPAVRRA
# Sequence of ETV1 (P50549 whole entry): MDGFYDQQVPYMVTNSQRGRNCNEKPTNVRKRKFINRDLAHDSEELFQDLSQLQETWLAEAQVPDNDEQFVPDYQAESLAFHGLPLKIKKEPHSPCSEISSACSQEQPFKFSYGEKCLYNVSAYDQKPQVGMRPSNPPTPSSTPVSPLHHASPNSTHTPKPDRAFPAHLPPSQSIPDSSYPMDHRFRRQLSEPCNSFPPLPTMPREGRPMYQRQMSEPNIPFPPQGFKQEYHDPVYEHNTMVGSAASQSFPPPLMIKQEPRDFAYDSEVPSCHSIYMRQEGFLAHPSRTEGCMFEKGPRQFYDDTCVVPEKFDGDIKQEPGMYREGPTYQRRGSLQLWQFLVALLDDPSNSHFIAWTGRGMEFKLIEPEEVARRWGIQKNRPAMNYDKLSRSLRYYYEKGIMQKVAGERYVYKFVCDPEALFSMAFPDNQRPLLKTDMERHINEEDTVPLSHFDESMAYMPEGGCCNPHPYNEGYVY
sequence,measurement,setting,value
AACCAA,binding signal,[1],"1.24 fold enrichment (6-mer frequency, TF over GST control)"
same,binding signal,[2],"1.22 fold enrichment (6-mer frequency, TF over GST control)"
same,binding signal,[3],"1.25 fold enrichment (6-mer frequency, TF over GST control)"
same,binding signal,[4],"1.16 fold enrichment (6-mer frequency, TF over GST control)"
same,binding signal,[5],"1.22 fold enrichment (6-mer frequency, TF over GST control)"
same,binding signal,[6],"1.22 fold enrichment (6-mer frequency, TF over GST control)"
same,binding signal,[7],"1.19 fold enrichment (6-mer frequency, TF over GST control)"
same,binding signal,[8],"1.15 fold enrichment (6-mer frequency, TF over GST control)"
same,binding signal,[9],"1.19 fold enrichment (6-mer frequency, TF over GST control)"
same,binding signal,[10],"1.19 fold enrichment (6-mer frequency, TF over GST control)"
same,binding signal,[11],"1.21 fold enrichment (6-mer frequency, TF over GST control)"
same,binding signal,[12],"1.08 fold enrichment (6-mer frequency, TF over GST control)"
same,binding signal,[13],"1.1 fold enrichment (6-mer frequency, TF over GST control)"
same,binding signal,[14],"1.33 fold enrichment (6-mer frequency, TF over GST control)"
same,binding signal,[15],"1.05 fold enrichment (6-mer frequency, TF over GST control)"
same,binding signal,[16],"1.21 fold enrichment (6-mer frequency, TF over GST control)"
same,binding signal,[17],"1.32 fold enrichment (6-mer frequency, TF over GST control)"
same,binding signal,[18],"1.09 fold enrichment (6-mer frequency, TF over GST control)"
same,binding signal,[19],"1.2 fold enrichment (6-mer frequency, TF over GST control)"
